# Measurements from the supplement of paper PMC6555819.
# How the values were obtained:
# Assay in all cases: PBM binding z-score (relative to random genomic background probes); higher = stronger binding; sequences stand for … in GC…GCGATTGACAGCGTAGAATGAAGG
# [1] = system: RARb homodimer (NR concentration 270 nM)
# Outline: (§1)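 Ligand-free nuclear receptor dimers were bound for 1 h to custom Agilent 4×180K protein-binding microarrays. Detection used antibodies against each partner (one per run). Binding z-scores rest on regression-normalized fluorescence, with random background probes as the reference.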
# [2] = system: RARg:RXRa (NR concentration 270 nM, RXRa partner concentration 90 nM)
# Outline: as §1
# [3] = system: RARg homodimer (NR concentration 270 nM)
# Outline: as §1
# [4] = system: RXRa DBDmut IVT, anti-RXR (DBD mutation: RXRa K156A/R161A, NR concentration 90 nM)
# Outline: as §1
# [5] = system: RXRa homodimer (NR concentration 180 nM)
# Outline: as §1
# [6] = system: THRa:RXRa (NR concentration 90 nM, RXRa partner concentration 90 nM)
# Outline: as §1
# [7] = system: THRa homodimer (NR concentration 90 nM)
# Outline: as §1
# [8] = system: VDR:RXRa (NR concentration 270 nM, RXRa partner concentration 90 nM)
# Outline: as §1
# [9] = system: VDR homodimer (NR concentration 270 nM)
# Outline: as §1
Sequence,PBM binding z-score [1],PBM binding z-score [2],PBM binding z-score [3],PBM binding z-score [4],PBM binding z-score [5],PBM binding z-score [6],PBM binding z-score [7],PBM binding z-score [8],PBM binding z-score [9]
CCTCCTAGGTCAATGGTCAGCTAAAGCAGCTCGC,3.17,3.66,4.2,1.03,2.16,2.61,1.17,1.29,0.912
CCTACTAGGTCATGGTCAGCTAATCTACAGTATG,3.34,3.79,4.21,1.37,2.66,2.87,1.53,1.8,0.776
ATATGTAGGTTACATCCGGGTCATTCATGCTATG,2.82,3.6,2.21,1.42,2.93,3.61,2.46,4.1,3.43
AGAACGAGGGCACTCTGAGTTGATAGCAGAGTAG,0.374,1.4,1.55,2.21,0.823,1.29,-0.153,1.88,1.73
GGAAGGAGGGCAAAGTTGATAGCATCTGTCGACG,1.91,2.07,1.55,1.37,1.89,1.04,0.664,0.964,1.44
ATCGAAAGGTCGTGGGGTGAGTATACAGAAAGGC,3.6,5.2,4.44,2.07,6.17,3.62,2.02,4.83,2.16
AGAATGAGGTTAATAAGATCAGGGAATTGCGGTC,0.992,1.32,1.09,1.16,1.82,2.04,0.762,2.02,0.247
CCGACTGGGGTAAGGTTACCATAACGCACAGCCA,1.12,0.907,0.859,-0.0386,1.55,2.36,1.47,0.525,0.414
CCTACTGGGCCATTCAGAGGTCATTAATCATATG,3.81,4.21,2.91,0.793,3.48,3.13,1.35,3.64,3.11
CAAACTAGGTCACCGCAAGGTCAAAGTCCGCATG,5.35,8.07,7.32,2.61,6.15,4.68,4.38,6.39,4.3
GCTCGGAGGATAAGGTCAGAGCTTTGTCCGTAGA,3.31,2.92,3.06,0.342,2.71,3.33,2.82,1.15,0.184
CCTTACGGGTCACGAGGTTATAGGACGACGAGCG,3.83,6.08,5.52,1.46,7.19,3.68,1.02,4.9,1.85
GCGAGTGGGGCATCAGCAGGTTACCATAACTTAA,0.915,1.05,0.378,-0.215,0.32,0.958,0.127,0.049,-0.291
CCAAGTTGGTCAAGGTCACACACGCTATAGGTAC,4.47,5.04,5.36,2.86,5.31,4.06,4.34,4.79,4.56
GCTTGTAGATCAAGGTTAAAAAAGACTAAGCTAA,0.0487,0.373,0.226,0.0617,0.736,1.14,-0.222,0.328,0.0143
AGTCAAAGTTCACTAGGTAACATAAGATTCAGCT,3.84,4.96,5.9,4.29,3.76,2.08,0.138,4.14,4.22
CCTACTGGGCCAAAAACGTCATTGATGCCGATAA,-0.34,-0.089,-0.172,-0.196,0.029,-0.371,-0.47,-0.0711,-0.735
ACTCGGAGGACAAAGGTCAGAGCAACGCCAGTGA,4.24,6.11,5.43,1.26,5.09,3.55,0.599,3.39,1.14
AGTCAAAGTTCATCTACGTAACGTAAGATATGCT,3.64,5.4,6,4.59,4.55,1.88,-0.445,4.77,4.34
AATACAGGGTCACTAGGCCAGAGAAGGTACGAAT,3.45,5.18,4.96,2.58,5.52,3.52,1.18,4.08,2.31
CCTTACGTGTCACGAGGTTATAGCACGACGAGCG,1.49,2.24,1.64,0.866,2.06,1.96,0.982,1.89,1.01
CGTCCAAGGTCAAGGTCATTGAAAGAGACTCGAA,5.3,7.02,7.64,3.89,7.4,4.39,3.82,5.37,5.11
CGAACTAGGTCAGTGACAGGACAGTGAATAGTAA,2.76,3.47,3.9,0.653,1.34,1.98,0.499,0.664,0.295
ACAGACAGGTGATGAAAGTAACTCAGGCTATCAT,-0.49,0.123,0.169,-0.387,0.297,-0.0258,-0.579,-0.184,-0.942
CTTACTGGGCCATTCAGAGGTCATTGATCATATG,4.12,4.5,3.62,1.88,4.04,3.24,1.61,4.23,3.73
CCTAGCAGGCCAGTGTCACTCAAGCATTTCGCTT,0.0425,-0.0888,-0.171,0.13,-0.38,-0.213,-0.656,-0.398,-0.509
CCAGACAGGTGAGAAGGTAGCTCAGCCTCGATTA,0.12,0.0158,-0.00904,-0.104,-0.128,-0.29,-0.679,-0.387,-0.24
CGTAAAAGTTCAACTAAGGTAACGTAAAGCACGC,3.88,5.28,6.11,4.41,4.42,5.35,1.75,4.33,3.84

Sequence,PBM binding z-score [1],PBM binding z-score [2],PBM binding z-score [3],PBM binding z-score [4],PBM binding z-score [5],PBM binding z-score [6],PBM binding z-score [7],PBM binding z-score [8],PBM binding z-score [9]
AGAATGAGGTTATACGTTGATCAGGGAAGAAAGT,0.786,1.49,0.994,1.71,2.12,2.2,0.901,–,1.5
TGAATGAGGTTATAAGATCACGGAACGTTGCAAA,0.253,2.04,1.23,0.931,2.7,2.08,0.188,–,0.468
ATCGAAAGGTCGAGGTGAGTAGAGAGAAAGGGAA,2.81,4.37,4.69,0.806,4.41,2.62,0.626,–,0.405
ATCTCTAGGTAAAGAAAGTTCAGTGAATGCAAAT,2.33,1.43,1.59,0.781,0.876,1.22,0.318,–,1.71
ATCTCTAGGTAAAGATAGTTAAGTGAATGCAAAT,-0.639,0.108,0.448,-0.348,-0.199,0.104,-0.211,–,-0.177
TTACCAAGGTGAGCTGACGTCGTTGATCCAACTC,-0.0202,0.00493,0.0726,-0.698,0.32,0.839,-0.28,–,-1.04
CCTTACGGGCCACTCCAGGTTATAGCATCGGAGT,0.457,0.099,0.515,-0.62,-0.0369,2.62,0.204,–,0.0382
GCAGACAGGTGAAACGCACGTAACTCAGGGTGGC,-0.115,0.327,0.0511,-0.335,0.528,-0.124,-0.367,–,-0.768
TCGAGTAGGTTAGCCGGGGCATTCAGCCAACATA,0.49,0.0604,-0.231,0.227,0.332,1.17,-0.114,–,-0.000725
GCTTGTAGATCAAGGTTAAGTAAGACTAAGCTAA,0.397,0.425,0.177,0.147,0.706,2.36,-0.276,–,-0.509
TCGTGTAGATCAAAGGTTAAGAAAGCCGAAGCCT,1.47,1.76,0.92,0.608,3.14,1.33,0.108,–,0.111
CGTTCAAGGTCAAGGTCAGTGAAAGAGACTCGAA,5.27,6.92,7.85,3.86,6.6,4.48,4.1,–,3.59
ACTTACGGGTCAACGAGGTTATAGCGCGCGTATA,3.76,5.67,5.32,2.92,6.24,4.09,0.869,–,4.01
CCGACTGGGGCATAATGTTACCATAAGCCAGCCC,-0.153,0.0195,0.3,-0.127,0.021,-0.493,-0.413,–,-0.295
CCTTTCGGGTCACTCCAGGTTATAGCATCGGAGT,3.43,4.46,4.55,2.36,4.03,5.16,3.18,–,1.87
ATACCAAGGTGCTCGTGAGGTCGTTGATACTAAC,1.4,0.626,0.196,0.552,0.882,3.31,2.12,–,2.55
CCAATTAGTTGACCATAAGGGCAACCGAAGCTCG,2.16,1.22,1.02,0.647,0.634,1.98,1.5,–,0.962
CAAACTAGGTCAAGGTCAAGGTCGGTTTGTGCCA,5.4,6.25,7.34,2.79,6.62,4.54,4.73,–,4.06
CCAGACAGGCGAAAGGTAACTCAGTCTGGTACGC,-0.261,0.0389,-0.491,-0.267,0.25,-0.18,-0.896,–,-0.57
CGTCCAAGGTCAGAGAGGTCAGTTAATGCCGAGT,5.24,6.43,7.24,3.83,5.63,4.39,2.8,–,6.29
CGTACGAGGGCATGAGTTGATAGCAAATGCCGAT,0.825,1.38,1.57,2.36,1.03,1.37,-0.172,–,1.67
CGAACGAGGGCATGCGTTGATAGCAAATGCCGAT,0.766,1.03,1.55,2.39,0.91,0.988,-0.0968,–,1.21
GCTGCTAGGTCAACTGATGGTCAGCGAAAGCTCG,3.66,5.35,5.22,1.57,3.2,2.98,0.857,–,0.0996
CCTACTGTGCCAAAGGTCATTGATTCCAATGCTC,4.59,5.61,5.21,2.09,6.46,3.46,1.72,–,3.37
ATCTCTAGGTAACCAAGTTCAGAGAATGCCGAAC,1.48,0.849,1.13,0.821,0.723,1.46,0.471,–,2.7
ATCGAAAGGTCGCGGTGAGTATAGAGAAAGGGAA,3.05,5,4.48,1.33,5.39,2.84,0.211,–,1.06
GTACCAAGGTGAATAGGACGTTGATGAGTAGGCG,0.539,0.543,0.959,-0.489,0.542,1.24,0.345,–,0.0653
